{"source": "the OligoGym collection", "assay_in_all_cases": "pooled miR-30 sensor sort-seq; sequence = guide strand", "conditions_in_all_cases": "shRNA", "key": {"RAD9A": {"target": "RAD9A"}, "RBMY1E": {"target": "RBMY1E"}, "RDH5": {"target": "RDH5"}, "RBP1": {"target": "RBP1"}, "RCSD1": {"target": "RCSD1"}, "RDH8": {"target": "RDH8"}, "RECQL4": {"target": "RECQL4"}, "REPS2": {"target": "REPS2"}, "RELA": {"target": "RELA"}}}
{"sequence": "TCAAGTTTGCTGACTCTGCAAA", "values": [{"measurement": "sensor-assay potency score (higher = more potent)", "setting": "RAD9A", "result": -0.678}]}
{"sequence": "TTCCACCATAGGACATCCGAGG", "values": [{"measurement": "sensor-assay potency score (higher = more potent)", "setting": "RBMY1E", "result": -1.61}]}
{"sequence": "TAACTTGAGCTACCACATGCTT", "values": [{"measurement": "sensor-assay potency score (higher = more potent)", "setting": "RBMY1E", "result": -1.09}]}
{"sequence": "TTAACGTGCATCTCCACCCACT", "values": [{"measurement": "sensor-assay potency score (higher = more potent)", "setting": "RDH5", "result": -0.757}]}
{"sequence": "TTTCTCGGGAACTTCGACGATT", "values": [{"measurement": "sensor-assay potency score (higher = more potent)", "setting": "RBMY1E", "result": -0.472}]}
{"sequence": "TTCTCGTTGACCAACATCTTCC", "values": [{"measurement": "sensor-assay potency score (higher = more potent)", "setting": "RBP1", "result": -0.467}]}
{"sequence": "TTTCAGGTACTTGGTGAGGAAG", "values": [{"measurement": "sensor-assay potency score (higher = more potent)", "setting": "RDH5", "result": -1.78}]}
{"sequence": "TTCCTAAAAGTGCTCAGCGTGC", "values": [{"measurement": "sensor-assay potency score (higher = more potent)", "setting": "RBP1", "result": -1.04}]}
{"sequence": "TGCATTTTCAGGTACTTGGTGA", "values": [{"measurement": "sensor-assay potency score (higher = more potent)", "setting": "RDH5", "result": 0.187}]}
{"sequence": "TGTGTTCACATTCAGCACCCGC", "values": [{"measurement": "sensor-assay potency score (higher = more potent)", "setting": "RDH5", "result": -1.07}]}
{"sequence": "TTTCTCCAGACTCTCCAGGTTG", "values": [{"measurement": "sensor-assay potency score (higher = more potent)", "setting": "RDH5", "result": -1.05}]}
{"sequence": "TTCCTTAGCACCGTTCTGCTGA", "values": [{"measurement": "sensor-assay potency score (higher = more potent)", "setting": "RCSD1", "result": 0.0396}]}
{"sequence": "TAGAACATTAAAAAGGAACTTT", "values": [{"measurement": "sensor-assay potency score (higher = more potent)", "setting": "RCSD1", "result": 0.0564}]}
{"sequence": "TTGACCAACATCTTCCAGTACC", "values": [{"measurement": "sensor-assay potency score (higher = more potent)", "setting": "RBP1", "result": -0.856}]}
{"sequence": "TTGCTTGCAGACCACACCTTCC", "values": [{"measurement": "sensor-assay potency score (higher = more potent)", "setting": "RBP1", "result": -0.849}]}
{"sequence": "TATCTCTTCTAGTCCAGTGTTT", "values": [{"measurement": "sensor-assay potency score (higher = more potent)", "setting": "RCSD1", "result": -0.522}]}
{"sequence": "TTGTCATGCACTTGCGGTCATC", "values": [{"measurement": "sensor-assay potency score (higher = more potent)", "setting": "RBP1", "result": -1.49}]}
{"sequence": "TAGGTCCGGGTCACAGATCAGG", "values": [{"measurement": "sensor-assay potency score (higher = more potent)", "setting": "RDH5", "result": -1.62}]}
{"sequence": "ATCAGTGATATCCAACAGGGTG", "values": [{"measurement": "sensor-assay potency score (higher = more potent)", "setting": "RDH5", "result": -0.912}]}
{"sequence": "ATGAAGAGTCTGTTCATCCTTT", "values": [{"measurement": "sensor-assay potency score (higher = more potent)", "setting": "RDH8", "result": 0.345}]}
{"sequence": "TTAAAAAGGAACTTTACCCAAG", "values": [{"measurement": "sensor-assay potency score (higher = more potent)", "setting": "RCSD1", "result": -0.456}]}
{"sequence": "TAGCCTTTTCCATCTCTGCTTC", "values": [{"measurement": "sensor-assay potency score (higher = more potent)", "setting": "RCSD1", "result": -0.0691}]}
{"sequence": "TTCTGCACACACTGGAGCTTGT", "values": [{"measurement": "sensor-assay potency score (higher = more potent)", "setting": "RBP1", "result": -0.8}]}
{"sequence": "TACAACTGTTGCTGCTACCTGC", "values": [{"measurement": "sensor-assay potency score (higher = more potent)", "setting": "RCSD1", "result": 0.0449}]}
{"sequence": "ATGAGCTACATCCCGCCTCAGG", "values": [{"measurement": "sensor-assay potency score (higher = more potent)", "setting": "RDH5", "result": -1.65}]}
{"sequence": "TCGGAAGCCTCTCTGGTCCAGC", "values": [{"measurement": "sensor-assay potency score (higher = more potent)", "setting": "RDH5", "result": -1.15}]}
{"sequence": "TCGTTGACCAACATCTTCCAGT", "values": [{"measurement": "sensor-assay potency score (higher = more potent)", "setting": "RBP1", "result": -0.239}]}
{"sequence": "ACTGTTGTCATGCACTTGCGGT", "values": [{"measurement": "sensor-assay potency score (higher = more potent)", "setting": "RBP1", "result": -1.01}]}
{"sequence": "TTTGATACAATTTAGGGTCTTC", "values": [{"measurement": "sensor-assay potency score (higher = more potent)", "setting": "RCSD1", "result": 0.305}]}
{"sequence": "TTGAGAACCGTAAACACTTTAG", "values": [{"measurement": "sensor-assay potency score (higher = more potent)", "setting": "RCSD1", "result": -0.662}]}
{"sequence": "ATTCTCGTTGACCAACATCTTC", "values": [{"measurement": "sensor-assay potency score (higher = more potent)", "setting": "RBP1", "result": -0.954}]}
{"sequence": "TTCCTTAACGTGCATCTCCACC", "values": [{"measurement": "sensor-assay potency score (higher = more potent)", "setting": "RDH5", "result": -0.947}]}
{"sequence": "TAACTGATATTTGAGAACCGTA", "values": [{"measurement": "sensor-assay potency score (higher = more potent)", "setting": "RCSD1", "result": -1.05}]}
{"sequence": "AACTTGAGCTACCACATGCTTC", "values": [{"measurement": "sensor-assay potency score (higher = more potent)", "setting": "RBMY1E", "result": -1.03}]}
{"sequence": "TACTCCTCGAAATTCTCGTTGA", "values": [{"measurement": "sensor-assay potency score (higher = more potent)", "setting": "RBP1", "result": -0.0394}]}
{"sequence": "TCAGTGATATCCAACAGGGTGG", "values": [{"measurement": "sensor-assay potency score (higher = more potent)", "setting": "RDH5", "result": -0.32}]}
{"sequence": "TTGAAAAGTTGTCTCTAGGGTT", "values": [{"measurement": "sensor-assay potency score (higher = more potent)", "setting": "RCSD1", "result": -0.0262}]}
{"sequence": "TTTGAGAACCGTAAACACTTTA", "values": [{"measurement": "sensor-assay potency score (higher = more potent)", "setting": "RCSD1", "result": -0.421}]}
{"sequence": "TTCCACTCTCATCTCTAGGTGC", "values": [{"measurement": "sensor-assay potency score (higher = more potent)", "setting": "RBP1", "result": -0.438}]}
{"sequence": "AAGTCCATGATGTAGTTCCTAA", "values": [{"measurement": "sensor-assay potency score (higher = more potent)", "setting": "RBP1", "result": -0.968}]}
{"sequence": "TTGTTGTTGAACCAAGTCCATC", "values": [{"measurement": "sensor-assay potency score (higher = more potent)", "setting": "RCSD1", "result": -1.65}]}
{"sequence": "TTGAGCTACCACATGCTTCACG", "values": [{"measurement": "sensor-assay potency score (higher = more potent)", "setting": "RBMY1E", "result": -0.607}]}
{"sequence": "AAAATGAGCTACATCCCGCCTC", "values": [{"measurement": "sensor-assay potency score (higher = more potent)", "setting": "RDH5", "result": -0.19}]}
{"sequence": "AACAGCATCTGTGTCTTCCTCA", "values": [{"measurement": "sensor-assay potency score (higher = more potent)", "setting": "RECQL4", "result": 0.181}]}
{"sequence": "TCGTTCTTGATGAACCTCCTTG", "values": [{"measurement": "sensor-assay potency score (higher = more potent)", "setting": "REPS2", "result": -0.785}]}
{"sequence": "TTGGTTGTGACTGTGGCACCAC", "values": [{"measurement": "sensor-assay potency score (higher = more potent)", "setting": "RECQL4", "result": 0.278}]}
{"sequence": "TTTACGTTTCTCCTCAATCCGG", "values": [{"measurement": "sensor-assay potency score (higher = more potent)", "setting": "RELA", "result": -0.69}]}
{"sequence": "TTCTGCTTCATGTTGAGCCGTA", "values": [{"measurement": "sensor-assay potency score (higher = more potent)", "setting": "RECQL4", "result": 0.124}]}
{"sequence": "TATTTTCTCCAGAAGCGTCGGT", "values": [{"measurement": "sensor-assay potency score (higher = more potent)", "setting": "RECQL4", "result": 0.184}]}
{"sequence": "TTCTGCAGGACAGATTCCCGTT", "values": [{"measurement": "sensor-assay potency score (higher = more potent)", "setting": "RECQL4", "result": -0.459}]}
{"sequence": "TCAAACTCGGTGACCACGGGGC", "values": [{"measurement": "sensor-assay potency score (higher = more potent)", "setting": "RDH8", "result": -0.118}]}
{"sequence": "TTGTCGGTGCACATCAGCTTGC", "values": [{"measurement": "sensor-assay potency score (higher = more potent)", "setting": "RELA", "result": -0.891}]}
{"sequence": "TATCTGTGCTCCTCTCGCCTGG", "values": [{"measurement": "sensor-assay potency score (higher = more potent)", "setting": "RELA", "result": -1}]}
{"sequence": "TTCATCATCAAACTGCAGCTGC", "values": [{"measurement": "sensor-assay potency score (higher = more potent)", "setting": "RELA", "result": 0.151}]}
{"sequence": "TTACGTTTCTCCTCAATCCGGT", "values": [{"measurement": "sensor-assay potency score (higher = more potent)", "setting": "RELA", "result": 0.444}]}
{"sequence": "TCAATGATCTCCACATAGGGGC", "values": [{"measurement": "sensor-assay potency score (higher = more potent)", "setting": "RELA", "result": -0.148}]}
{"sequence": "TTATTCTGCATTTTGGAGCCTC", "values": [{"measurement": "sensor-assay potency score (higher = more potent)", "setting": "RECQL4", "result": 0.116}]}
{"sequence": "TTCTTTGACATCATAAAGCGAG", "values": [{"measurement": "sensor-assay potency score (higher = more potent)", "setting": "REPS2", "result": -0.889}]}
{"sequence": "TTCTATAGGAACTTGGAAGGGG", "values": [{"measurement": "sensor-assay potency score (higher = more potent)", "setting": "RELA", "result": 0.628}]}
{"sequence": "TTGAGCTCGGCAGTGTTGGGGG", "values": [{"measurement": "sensor-assay potency score (higher = more potent)", "setting": "RELA", "result": 0.294}]}
